# Screening data (PubChem)
# The full list was thinned out, with hits kept by preference.
# Cycloheximide cs – Cycloheximide Counterscreen for Small Molecule Inhibitors of Shiga Toxin; cell reporter, cycloheximide protein synthesis inhibition counterscreen; 300,000 compounds, 12% hits; max response, %; in the data active = max response mostly above about 13%, no sharp cut-off; inactive = mostly below about 14%; also: read at 38.3 µM for the half of the compounds with a filed dose; 0% is about no effect
# Vaccinia mCherry – qHTS for Stage-Specific Inhibitors of Vaccinia Orthopoxvirus: mCherry Reporter Primary qHTS | Vaccinia virus mCherry reporter infection, fluorescence | Potency, µM (titrated, usually from 36.5 µM), for inactives: at the highest dose activity change, negative = inhibition, usual class: inhibitors | 310,000 compounds, 0.63% hits; calls by dose curve; tested in A549 cells; also: potency is read from the fitted curve at half-maximal effect; % is scaled to controls: 0 for no effect and ±100 for the full control effect; nearly all actives have a fitted effect of over 35% in size
# Shiga toxin inh – A qHTS for Small Molecule Inhibitors of Shiga Toxin; Vero cells, Shiga toxin protein synthesis inhibition reporter; inhibition, % at 38.7 µM; 290,000 compounds, 9.2% hits; in the data active = inhibition mostly above about 28%, no sharp cut-off; inactive = mostly below about 43%; also: 0% is about no effect
# Marburg entry inh – qHTS for inhibitors of binding or entry into cells for Marburg Virus; Marburg virus pseudotyped entry inhibition, cell reporter; Potency, µM (top dose mostly 37.8 µM), for inactives: at the highest dose activity change, negative = inhibition, most hits filed as inhibitors; 300,000 compounds, 1.8% hits; calls by dose curve; tested in HEK293 cells; also: potency is read from the fitted curve at half-maximal effect; % is scaled to controls: 0 for no effect and ±100 for the full control effect
# Lassa entry inh – qHTS for Inhibitors of binding or entry into cells for Lassa Virus; Lassa virus pseudotype entry inhibition, cell reporter; Potency, µM (highest dose often 37.9 µM), for the others: top-dose activity change, negative = inhibition, hits mostly inhibitors; 300,000 compounds, 1.2% hits; AID 540256, 2011; calls by dose curve; tested in HEK293 cells; also: potency is read from the fitted curve at half-maximal effect; % is scaled to controls: 0 for no effect and ±100 for the full control effect; nearly all actives have a fitted effect of over 50% in size
# VACV Venus inh – qHTS for Stage-Specific Inhibitors of Vaccinia Orthopoxvirus: Venus Reporter Primary qHTS; AID 720580, 2013; 330,000 compounds, 0.46% hits; Vaccinia virus Venus reporter expression, fluorescence; Potency, µM (top dose mostly 36.5 µM), for inactives: at the top dose activity change, negative = inhibition, most hits filed as inhibitors; calls by dose curve; tested in A549 cells; also: potency is read from the fitted curve at half-maximal effect; % is scaled to controls: 0 for no effect and ±100 for the full control effect; nearly all actives have a fitted effect of over 30% in size
# An asterisk follows results filed as active; i = inactive; ? = inconclusive; . = no result shown; [ ] = another dose, or the depositor's remark.
SMILES,Cycloheximide cs,Vaccinia mCherry,Shiga toxin inh,Marburg entry inh,Lassa entry inh,VACV Venus inh
Clc1ccc(SCc2cn3ccsc3n2)cc1,50.6*,-0.3%,70.2,?,?,-12.0%
O=c1[nH]cnc2c1sc1nc3c(c(-c4ccc(Cl)cc4)c12)CCC3,-4.8,.,16.3,?,0.1%,2.82µM*
COc1ccc(NC(=O)C2(S(=O)(=O)c3ccc(C)cc3)CC2)c(OC)c1,.,-7.4%,.,?,-8.1%[46.1 µM],-2.3%
Cc1csc2c(N(C)CCO)ncnc12,4.0,-18.2%,34.6,10.2%,5.5%,-18.6%
CNC(=O)NC(=O)CN1C=NC2SC(c3ccccc3)C=C2C1=O (configuration not stated),.,.,.,-1.7%[46.1 µM],.,.
Cc1cccc(-c2cc3nc(C)cc(C)n3n2)c1,48.6*,-16.0%,74.8*,?,?,-12.8%
Cc1ccc(-c2noc(CSc3nnc(Cc4ccccc4)n3-c3ccc(Cl)cc3)n2)cc1,-1.7,.,-9.5,?,1.64µM*,.
O=C(Cc1cccs1)NCc1cccc(F)c1,27.5,i,40.5*,.,.,-4.7%
COc1ccc(CNC(=O)C/C(C)=N/NC(=O)C(c2ccccc2)c2ccccc2)cc1,-1.5,i,12.0,23.9%[46.1 µM],-9.3%,-8.5%
CC(C)(C)SCCNC(=O)c1ccc(NS(C)(=O)=O)cc1,16.4*,-7.8%,36.1*,12.3%,23.6%,-8.3%
CC(C)CN(C(=O)COC(=O)c1ccc(Br)cc1)c1c(N)n(Cc2ccccc2)c(=O)[nH]c1=O,.,?,.,?,?,12.6µM*
CCc1ccc(Nc2n[n+](-c3ccccc3)c(-c3ccc(OC)c(Br)c3)s2)cc1,25.5*,i,33.1*,.,.,-29.7%
CCCCNC(=O)CN1C(=O)c2cccc(N)c2C1=O,6.2,i,12.2,12.7%[46.1 µM],7.8%,-11.1%
CCN1CCN(c2cc(C)c3cc(NC(=S)N(C)Cc4ccccc4)ccc3n2)CC1,10.4,?,-6.1,?,?,-26.1%
CC(=O)Oc1ccccc1/C=C/c1nc2ccccc2c(=O)o1,3.6,i,-6.3,?,2µM*,-8.5%
COC(=O)c1ccc2c(c1)N(C)CCS2,-0.9,-6.2%,8.4,.,.,0.5%
N#CCc1ccc(C(=O)c2ccccc2F)s1,17.4*,.,63.9,3.9%[46.1 µM],9.8%,2.0%
Cc1ccc2c(CN(C)Cc3cccc(Cl)c3)cc(=O)oc2c1C,6.4*,-13.5%,33.3,?,?,-16.5%
COc1ccc(OCc2cc(C(=O)NC3CCOCC3)no2)c2ccccc12,22.1*,?,18.4,17.8%[46.1 µM],0.7%[46.1 µM],-7.3%
N#C/C(=C\c1ccc(C(=O)O)cc1)c1ccccn1,9.3,-1.8%,12.9,19.0%[46.1 µM],?,-11.0%
O=C(Nc1ccc2c(c1)OCO2)c1cn(Cc2ccc(F)cc2)nn1,18.1,i,41.8*,?,-1.5%,-13.1%
Cn1c(-c2ccccc2)cc(=NNS(C)(=O)=O)c2cc(S(=O)(=O)O)ccc21,.,-21.1%,.,.,.,-6.3%
CC(C)(C)C(Cn1ccnc1)NC(=O)c1ccc2nc(C3CC3)oc2c1 (configuration not stated),8.2,-17.7%,33.2,7.0%,4.4%,-9.7%
COc1ccc(C(=O)N2CCCC(CCC(=O)NCc3ccccc3F)C2)c(OC)n1 (configuration not stated),22.8*,-10.0%,8.2,-9.4%[46.1 µM],6.7%[46.1 µM],-9.1%
O=C(CCc1nnc(-c2ccc(-c3ccccc3)cc2)o1)N1CCCCC1,48.9*,i,68.5*,?,?,-14.3%
SMILES,Cycloheximide cs,Vaccinia mCherry,Shiga toxin inh,Marburg entry inh,Lassa entry inh,VACV Venus inh
C/C(CC(=O)Nc1ccc([N+](=O)[O-])cc1)=N/NC(=O)C1C2CCCCC21 (configuration not stated),18.8*,i,35.8,-23.0%[46.1 µM],-24.8%,-16.2%
O=S(=O)(Nc1cccc(-c2ccc(N3CCCCCC3)nn2)c1)c1ccccc1Cl,33.6*,.,57.7*,.,.,.
CN(C)S(=O)(=O)c1ccc(NC(=S)NC(=O)c2cccs2)cc1,10.8*,i,22.9,-17.9%[46.1 µM],20.5%[46.1 µM],2.2%
CC1CCCN(C(=O)c2ccc(CSc3nc4ccncc4n3Cc3ccccc3)cc2)C1 (configuration not stated),.,-24.5%,.,?,.,-17.9%
Cc1cccc(C)c1Nc1nnc(SCc2nc3ccccc3s2)s1,49.7*,-22.0%,69.4,?,-8.8%,-12.4%
N#CC(C(=O)c1ccccc1)=C1SCCS1,35.0*,-13.7%,58.0*,29.6%,?,-15.1%
COc1cc(C(=S)N2CCOCC2)ccc1OC(=O)/C=C/c1ccco1,20.5*,.,22.9,.,.,.
CC(C)[C@H]1C(C#N)=C(N)Oc2n[nH]c(C(C)(C)C)c21,.,.,.,-9.5%,.,.
CCCC(=O)Nc1cccc(NC(=O)c2ccc3c(c2)OCO3)c1,12.9,.,38.0,-11.8%,16.7%,.
COc1ccc(Br)cc1-c1noc(-c2ccccc2F)n1,-2.2,i,-7.5,12.3%,14.5%,0.0%
COc1cc(/C=C/c2ccc3cccc(O)c3n2)cc(Cl)c1OC,52.2*,?,126.8*,4.47µM*,?,11.8%
Cn1ccc2cc(S(=O)(=O)N3CCN(S(=O)(=O)c4c(F)cccc4F)CC3)ccc21,-5.7,.,-5.6,.,.,.
COc1ccc(C(=O)Nc2ccc(OCC(=O)N3CCOCC3)cc2)c(OC)c1OC,20.8*,-14.6%,16.0,-3.3%,?,2.6%
Cc1ccc(N2CC(NC(=O)c3ccc(Br)o3)CC2=O)cc1C (configuration not stated),.,-6.4%[7.34 µM],.,.,-1.3%[46.1 µM],-8.5%[7.34 µM]
CCN(CCNC(=O)c1cccc(N2CCCC2=O)c1)c1ccccc1,2.1,-27.3%,13.9,-2.0%[46.1 µM],2.3%,-21.7%
CCOc1ccccc1/C=N/Nc1nc2c(N)ncnc2n1[C@H]1O[C@@H](CO)[C@H](O)[C@@H]1O,-1.9,.,-5.8,.,.,.
O=C(CSc1nc2ccsc2c(=O)n1NC(=O)c1ccccc1)NCc1ccco1,14.3,i,34.5,6.8%,?,-11.9%
O=C(NNC(=O)c1ccc(F)cc1F)c1ccc2c(c1)OCO2,48.1*,i,62.1*,6.0%[46.1 µM],.,-5.3%
O=C(Cn1cc(C(=O)c2ccncc2)c(=O)c2cc(F)ccc21)Nc1ccc(Cl)cc1,.,-6.3%[7.34 µM],.,.,4.8%[46.1 µM],-8.3%[7.34 µM]
Cc1cccc(C(=O)Nc2ccccc2SCC(=O)Nc2ccc(C)c(Cl)c2)c1,21.9*,i,17.3,?,?,-3.5%
CN(C)C(CNC(=O)c1ccc(NC(=O)c2cccs2)cc1)c1ccccc1 (configuration not stated),-4.1,-5.7%,5.2,?,0.6%[46.1 µM],0.6%
O=C(NC(=S)Nc1ccc(S(=O)(=O)N2CCCC2)cc1)C1CC1,-1.9,.,1.3,.,.,.
COc1ccc(C(=O)NC2CCN(CC(=O)Nc3cccc(OC)c3)CC2)cc1,-1.8,.,.,.,.,.
Nc1ccc(Cc2nc3cc4ccccc4cc3[nH]2)cc1,44.7*,5.62µM*,51.7*,?,2.59µM*,13.7%
